Laboratory results as given in PubChem BioAssay (NCI).
Compounds without any hit were thinned out: in the full panel of roughly 83,000, 20% have a hit.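 Negative percent growth values reflect cell death: -40 means 40% of the cells present at the start died, and -100 means all died.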 The source made the active and inactive calls. How the source made its calls: active means growth percent below 10; inactive means the rest.

The molecules below were run on MDA-MB-468 breast (assay: NCI-60 one-dose screen, 48 h (100 = growth as untreated, 0 = no growth, -100 = all killed)). Conditions: 10 µM unless noted.

Structure (SMILES) | growth
CC[C@]12CN3CCc4c([nH]c5ccccc45)[C@@](C(=O)OC)(c4cc5c(cc4OC)N(C)[C@H]4[C@@](O)(C(=O)OC)[C@H](OC(C)=O)[C@]6(CC)C=CCN7CC[C@]54[C@@H]76)CC(C3)[C@H]1O2 (stereo partly drawn) | -12.7% (active)
COc1cc(C2Nc3ccccc3S2)cc(CN2CCOCC2)c1O (stereo not drawn) | 26.3% (inactive)
COc1cc(C2CC(c3cccc(Nc4ccnc5cc(Cl)ccc45)c3)=NN2c2ccc(Cl)cc2)cc(OC)c1OC (stereo not drawn) | 74.4% (inactive)
